Screens as filed in PubChem.
Rows were chosen to be rich in hits. Some 7% of all compounds tested hit in one or more screens of this group.
GRIN3A LBD mod – binders of NR3A ligand-binding domain, primary screen, biophysical, differential scanning fluorimetry, uHTS; Glutamate receptor ionotropic, NMDA 3A (GRIN3A) ligand-binding domain; NR3A LBD differential scanning fluorimetry, Tm shift; 0% = protein alone, 100% = glycine-bound protein; Tm shift relative to glycine control, % at 25 µM; 340,000 tested, 2.5% active; AID 1259313, 2017;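 active = melting temperature shift of at least 10% of the positive control shift, at one fixed dose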
KLK7 zymogen act – proKLK7 zymogen activators, primary screen, biochemical, fluorescence intensity. Kallikrein-7 (Homo sapiens), P49862. purified proKLK7, EDANS-DABCYL substrate fluorescence; 100% is mature enzyme control, 0% vehicle. activation, % at 7 µM. 370,000 tested, 0.9% active. AID 652039, 2013;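 active = activation above the mean of all tested compounds plus 3 SD, computed per campaign excluding outliers beyond control limits, cut at about 13% in these data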
rCAG RNA binder – binders of r(CAG) RNA repeats, primary screen, biochemical, fluorescence | 370,000 tested, 1.3% active | inhibition, % at 3 µM | r(CAG) RNA repeat, TO-PRO-1 dye displacement fluorescence;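 active = inhibition above the plate cutoff, the mean of all test compounds on that plate plus 3 SD, cut at about 35% in these data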;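 note: higher means more dye released from RNA so lower well fluorescence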
AHR act – AHR activators, primary screen, cell-based, luminescence, luciferase reporter, human. Aryl hydrocarbon receptor (Homo sapiens), P35869. AHR-responsive luciferase reporter cells. activation, % at 5 µM. 320,000 tested, 2.5% active; in the data active = activation above about 47%
ADAM17 inh – ADAM17 inhibitors, primary screen, biochemical, QFRET; inhibition, % at 6.95 µM; recombinant ADAM17, EDANS/DABCYL FRET peptide cleavage; 370,000 tested, 0.83% active; Disintegrin and metalloproteinase domain-containing protein 17 (Homo sapiens), P78536;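 active = inhibition above the mean of compounds lying between control limits plus 3 SD, set per campaign, cut at about 8.5% in these data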
ADAM10 inh – human ADAM10 inhibitors, primary screen, biochemical, QFRET, HTS | Disintegrin and metalloproteinase domain-containing protein 10 (Homo sapiens), O14672 | recombinant ADAM10, EDANS/DABCYL FRET peptide cleavage, 3 h | inhibition, % at 7 µM | 370,000 tested, 0.62% active;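 active = inhibition above a per-campaign cutoff equal to the mean of compounds falling between control-based bounds plus 3 SD, cut at about 20% in these data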
rCAG binder conf – small molecules binding CAG repeat RNA – biochemical, fluorescence, confirmation; shares compounds with rCAG RNA binder; r(CAG) RNA repeat, TO-PRO-1 dye displacement fluorescence; inhibition, % at 3 µM; 4,300 tested, 70% active;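 active = inhibition above a per-plate cutoff, the mean inhibition of sample wells plus 3 SD, cut at about 35% in these data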;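 note: loss of TO-PRO-1 fluorescence as compound displaces dye from 1x1 AA loop RNA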
DNA CAG counter – displacement of TO-PRO-1 from CAG DNA duplex, counter-screen for rCAG RNA repeat binder project, biochemical, fluorescence, TO-PRO-1 dye, d(CAG) DNA oligo; 4,300 tested, 94% active; inhibition, % at 3 µM; d(CAG) DNA oligo TO-PRO-1 dye displacement; shares compounds with rCAG RNA binder;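 active = inhibition above its plate's cutoff, the mean test-well inhibition plus 3 SD, cut at about 4.8% in these data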;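 note: hits displace the dye from DNA and so lower well fluorescence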
Each line names hits and unclear results; the compound was inactive in the other large screens (follow-up assays come after a bar, where shown).

O=C(N[C@@H]1c2ccccc2CC[C@@H]1OCc1ccccc1)c1ccc(C(F)(F)F)cc1	none (no result: AHR act)
O=C(O)c1cccc(-n2c(O)c(C=C3N=c4ccccc4=N3)sc2=S)c1	rCAG RNA binder 81 | rCAG binder conf 64 | DNA CAG counter 22
CC(=O)[C@H]1CC[C@H]2[C@@H]3CC=C4C[C@@H](OS(=O)(=O)O)CC[C@]4(C)[C@H]3CC[C@]12C	rCAG RNA binder 39 (no result: AHR act) | rCAG binder conf 39 | DNA CAG counter 9.8
NNc1nc(Nc2ccc([N+](=O)[O-])cc2)nc(N2CCCCCC2)n1	rCAG RNA binder 35.9, AHR act 67.6 | rCAG binder conf inactive | DNA CAG counter 16.3
CC(COc1ccc(Cl)cc1)CN1CCC(C(O)(c2ccccc2)c2ccccc2)CC1 (stereo not given)	none (no result: GRIN3A LBD mod, AHR act)
CCOc1ccc(NC(=O)CN(C)C(=O)c2cc(C3CC3)nn2-c2ccccc2)cc1OCC	none (no result: AHR act)
Cc1ccc(C)c(OCC(=O)Nc2ccc(S(=O)(=O)Nc3onc(C)c3C)cc2)c1	rCAG RNA binder 48 | rCAG binder conf 46 | DNA CAG counter 13
Cc1ccc(C(=O)CCC(=O)Nc2ccc(Cl)c(S(=O)(=O)Nc3cccc(Cl)c3)c2)cc1	GRIN3A LBD mod 24.1, rCAG RNA binder 35.0 | rCAG binder conf 35.1 | DNA CAG counter 11.5
CCCCc1ncc(CN2CCC(n3nccc3NC(=O)c3ccccc3OC)CC2)[nH]1	none
CC(C)C(=O)N1CCC(Oc2cccnc2)CC1	none (no result: GRIN3A LBD mod, AHR act)
C=CCNC(=O)Nc1ccc2c(c1)[C@@]1(CC(=O)N(CC(C)C)C1c1ccccc1)C(=O)N2C (stereo not given in full)	none (no result: GRIN3A LBD mod, AHR act)
CC(C)(C)S(=O)N1C[C@@H]2CC(=O)C(c3ccccc3)=C2[C@H]1CCO (stereo not given in full)	none (no result: GRIN3A LBD mod, AHR act)
COc1cc2c(cc1NC(=O)CSc1nnc(-c3ccccc3F)n1-c1ccc(C)cc1)oc1ccccc12	none (no result: GRIN3A LBD mod, AHR act)
CCOC(=O)[C@@]12CCC3=C1N(CCC3)C(=O)[C@H](CC(=O)N1CCCCC1)C2	none (no result: GRIN3A LBD mod, AHR act)
Cc1cc(NS(=O)(=O)c2ccc(NC(=O)c3oc4ccccc4c3C)cc2)no1	GRIN3A LBD mod 14, rCAG RNA binder 41 | rCAG binder conf 41 | DNA CAG counter 11
NC(=S)NN=C1c2cc(S(=O)(=O)N3CCOCC3)ccc2-c2ccc(S(=O)(=O)N3CCOCC3)cc21	rCAG RNA binder 35.1 | rCAG binder conf 46.2 | DNA CAG counter 19.7
O=C(NCCc1ccccc1)c1ccc2c(=O)[nH]c3c(C(=O)NCC4CCCO4)sc(=S)n3c2c1 (stereo not given)	rCAG RNA binder 91.0 | rCAG binder conf 93.1 | DNA CAG counter 71.1
Cc1c(CC(=O)O)c(=O)oc2cc(OCc3ccc(F)cc3F)ccc12	none
O=C1C=C(/C=C/c2ccccc2)C[C@@H](c2ccc(F)cc2)C1	none
CC(=O)NS(=O)(=O)c1ccc(NC(=O)c2cc(-c3ccc(C)c(C)c3)nc3ccccc23)cc1	rCAG RNA binder 76.7 | rCAG binder conf 70.5 | DNA CAG counter 36.8
COc1cc(OC)cc(-c2c(-c3cccs3)c3cc(Br)ccc3n2C)c1	rCAG RNA binder 40 | rCAG binder conf inactive | DNA CAG counter 9.3
CCOC(=O)C1=NOC(C(=O)NCc2ccccc2)(C(=O)c2ccc(OC)cc2)C1 (stereo not given)	none (no result: GRIN3A LBD mod, AHR act)
CC1=C(C(=O)Nc2ccccc2)C2(CCCCC2)C(C#N)=C(SCC(N)=O)N1	none
CC(C)C(N)c1csc(NC(=O)Nc2ccccc2C(C)(C)C)n1 (stereo not given)	none (no result: GRIN3A LBD mod, AHR act)
O=C(NC(=S)Nc1ccc(S(=O)(=O)Nc2nccs2)cc1)c1ccccc1F	rCAG RNA binder 41.7 | rCAG binder conf 41.4 | DNA CAG counter 12.9
O=C(CCc1ccccc1)N[C@H]1[C@@H](OC(=O)C2CC2)CCC[C@@]12C(=O)N(Cc1ccccc1)c1ccccc12	none (no result: GRIN3A LBD mod, AHR act)
Cc1cc(=O)n(CCc2ccccc2)c(O)c1C#N	rCAG RNA binder 64 | rCAG binder conf inactive | DNA CAG counter 4.4
O=C(NC1CCCCC1)c1cccc2c(-c3ccc(F)c(F)c3)coc12	none (no result: GRIN3A LBD mod, AHR act)
O=c1c2[nH]c3ccccc3c2ncn1CCN1CCOCC1	none
CC1(C(=O)NS(=O)(=O)c2ccc(Cl)s2)CCN1C(=O)c1ccc(C2CCCCC2)cc1 (stereo not given)	rCAG RNA binder 66 (no result: GRIN3A LBD mod, AHR act) | rCAG binder conf 74 | DNA CAG counter 37
COc1ccc(CC(N)c2csc(NC(=O)Nc3ccc(F)cc3)n2)cc1 (stereo not given)	rCAG RNA binder 42.6 (no result: GRIN3A LBD mod, AHR act) | rCAG binder conf inactive | DNA CAG counter 9.5
CCOc1cccc(-c2nn3c(-c4cccc(C)c4)nnc3s2)c1	none (no result: GRIN3A LBD mod, AHR act)
Cc1cc(Nc2ccc(OC(F)F)cc2)cc(=O)n1-c1ccc(OC(F)F)cc1	none (no result: GRIN3A LBD mod, AHR act)
Cc1ccc(-c2csc(NC(=O)c3ccno3)n2)cc1	rCAG RNA binder 45.3 | rCAG binder conf 48.7 | DNA CAG counter 22.0
C[C@@H]1CC=C[C@H]2[C@H]1C(=O)N(Cc1ccccc1)[C@H]2c1ccc(-c2ccc(N(C)C)cc2)cc1F	none
COc1ccc(/C(N)=N/OC(=O)Cc2cccs2)cc1	GRIN3A LBD mod 10.6, rCAG RNA binder 46.7 | rCAG binder conf inactive | DNA CAG counter inactive
COc1cc(C2Nc3cccc4cccc(c34)N2)ccc1O	rCAG RNA binder 52.8 | rCAG binder conf 48.2 | DNA CAG counter 25.6
COC(=O)C1CN(CCO)CCS(=O)(=O)N1Cc1cccc(Cl)c1 (stereo not given)	none (no result: GRIN3A LBD mod, AHR act)
CCC(Sc1nc(C)cc(=O)[nH]1)C(=O)Nc1nc(-c2ccccc2)cs1 (stereo not given)	rCAG RNA binder 48.5 | rCAG binder conf 60.1 | DNA CAG counter 22.6
COC(=O)C1(Cc2ccccc2)NC(c2ccc(F)cc2)C2C(=O)N(C)C(=O)C21 (stereo not given)	none
NNC(=O)c1csc(-c2ccccc2)n1	none
CC(C)(C)NC(=O)C(c1ccnc2ccccc12)n1c(=O)c(-c2ccco2)nc2ccccc21 (stereo not given)	rCAG RNA binder 36 (no result: GRIN3A LBD mod, AHR act) | rCAG binder conf inactive | DNA CAG counter 15
